Screens (PubChem BioAssay)
Pf growth 96h: P. falciparum growth inhibition at 96 hour, primary screen for plastid delayed-death inhibitors; P. falciparum luciferase reporter growth, 96 h; Potency, µM (top dose mostly 28.7 µM), inactives show top-dose activity change, negative = inhibition, actives largely listed as inhibitors; 320,000 tested, 6.9% active; AID 504834; note: % is set by controls: 0 for no effect and ±100 for the full control effect
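P. falciparum expressing integrated firefly luciferase, in erythrocytes at 2% hematocrit, 0.05% parasitemia, incubated with compounds 96 h at 37 C, 5% CO2. Growth inhibition read as loss of luminescence; two-generation exposure targets delayed-death apicoplast inhibitors.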
Pf growth 48h: inhibits P. falciparum growth in the first generation, 48 h; P. falciparum luciferase growth in erythrocytes, 48 h; Potency, µM (highest dose often 28.7 µM), inactives show top-dose activity change, negative = inhibition, most hits filed as inhibitors; 310,000 tested, 5.9% active; note: % is set by controls: 0 for no effect and ±100 for the full control effect
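Luciferase-expressing parasites in RBCs, 2% Hct / 0.1% parasitemia final; RPMI 1640 + 0.5% Albumax; 37 C, 5% CO2, one generation; luminescence read-out, lower signal = inhibition.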
Sm TGR inh: blocks Schistosoma mansoni thioredoxin glutathione reductase; 360,000 tested, 3% active; Potency, µM (doses to about 114 µM), for the others: at the highest dose activity change, negative = inhibition, actives largely listed as inhibitors; Q962Y6; purified TGR, DTNB reduction, TNB absorbance 405 nm; note: % is set by controls: 0 for no effect and ±100 for the full control effect; nearly all actives have a fitted effect of over 60% in size
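TGR 20 nM + NADPH 100 uM (dispensed conc.), cpd preinc 15 min RT; start with NADPH (500 uM addition) then DTNB (15 mM addition). Kinetic TNB absorbance, 405 nm filter. Four-parameter Hill fit across titration.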
NS1 inh: inhibitors of influenza NS1 protein function; Potency, µM (top dose mostly 46.1 µM), inactives show top-dose activity, positive = more growth; 270,000 tested, 0.4% active; AID 2326; calls by dose curve; note: actives are rising curves; nearly all actives have a fitted effect of over 50% in size
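Compounds were scored for reversing the slow growth caused by influenza A NS1 in S. cerevisiae, measured by optical density at 600 nm. Assay medium contained 2% galactose at pH 6.0; NS1-free yeast of the same strain were the positive control.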
AMA1-RON2 inh: AMA1-RON2 (P. falciparum) interaction inhibition; AlphaScreen AMA1-biotinylated RON2 peptide binding; Potency, µM (titrated, usually from 58.2 µM), without a hit: at the top dose activity change, negative = inhibition, actives largely listed as inhibitors; 360,000 tested, 0.2% active; AID 720542;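 note: 0% = vehicle wells and -100% = peptide control; nearly all actives have a fitted effect of over 45% in size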
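AMA1 (3D7) with his tag at 25 nM final met compounds first, then biotinylated RON2 peptide at 25 nM; detection used donor plus acceptor beads, 10 µg/mL apiece, read by AlphaScreen after 30 min at room temperature.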
Active calls of the source: *; ? = inconclusive; . = not tested or not shown; [ ] = another dose, or the depositor's remark. Most compounds without a hit are left out; they make up all but 11% or so of the library. Unless noted, calls come from the whole dose curve; as a rule, active = well fitted curve in the direction sought with a large enough effect; inconclusive = small, poorly fitted or top-dose-only effect, or another doubt; inactive = no such curve, though single readings can be large; an effect the other way counts as inactive or inconclusive. Potency is the fitted concentration of half-maximal effect.

SMILES	Pf growth 96h	Pf growth 48h	Sm TGR inh	NS1 inh	AMA1-RON2 inh
O=C(NC1CC(=O)N(c2ccc(Cl)cc2)C1)c1ccc(S(=O)(=O)N2CCCC2)cc1 (centres undefined)	.	.	1.5%	.	.
CC(=O)c1cccc(NC(=O)c2cc(=O)[nH]c3ccc(S(=O)(=O)N4CCOCC4)cc23)c1	.	.	.	.	-7.1%
CCOC(=O)c1cccc(NC(=O)CCc2c(C)nc3c4cccnc4nn3c2C)c1	.	.	5.2%	.	.
O=C(CN1CCOCC1)N/N=C/c1cc2ccccc2nc1Cl	1.47µM*	23.8%	-2.8%	22.0%	107.7%
O=C(OC1CCOC1=O)c1ccc(NS(=O)(=O)c2cccs2)cc1 (centres undefined)	21.4%	169.8%	5.0%	3.3%	-7.7%
COc1ccc(C2=[N+](C)CCn3cccc32)c(OC)c1	1.04µM*	2.08µM*	-1.0%	-2.4%	4.2%
O=C1CCN(CCc2ccccc2)CCN1[C@H](CSc1ccc(Br)cc1)Cc1ccccc1	8.28µM*	13.1µM*	-17.8%	-51.8%	-23.5%
Cc1cccc(C)c1NC(=O)CN1CCN(CC(=O)NCC2(N3CCCCC3)CCCCC2)CC1	1.9%	?	0.7%	.	-10.1%
O=C(OC1CCOC1=O)c1ccccc1C(=O)c1ccc(Cl)c([N+](=O)[O-])c1 (centres undefined)	-40.9%	?	25.1µM*	.	12.6%
Cc1cccc(CNS(=O)(=O)c2csc(C(N)=O)c2)c1	-10.3%	-16.5%	20.3%	8.4%	-0.9%
Cc1cc(/C=N/NC(N)=S)c(O)c(/C=N/NC(N)=S)c1	11.7µM*	0.465µM*	5.4%	-1.8%	-2.2%
COc1cc(C(=O)NC(=S)Nc2ccccc2N2CCOCC2)cc(OC)c1OC	25.6%	?	25.1µM*	-5.4%	25.5%
CC(=O)c1cc(F)c(N2CCN(C(=O)Cc3ccccc3)CC2)cc1C	6.5%	?	28.2µM*	1.6%	3.0%
Nc1ccccc1O	?	?	?	.	-0.8%
COCCCNC(=O)CSC1=Nc2ccccc2C2=NC(Cc3c[nH]c4ccccc34)C(=O)N12 (centres undefined)	5.22µM*	4.5%	14.8%	2.9%	-6.6%
Cc1ccnc(NC(c2ccccc2)c2ccc3cccnc3c2O)c1 (centres undefined)	.	.	.	.	-77.7%
CCn1ncc(C2=NOC(C(=O)Nc3cnn(C45CC6CC(CC(C6)C4)C5)c3)C2)c1C (centres undefined)	0.0%	5.86µM*	23.4%	7.8%	6.8%
CC(=O)Nc1ccc(SC[C@H](CC(C)C)N2CCN(CC(C)C)CCC2=O)cc1	?	?	?	0.1%	0.0%
COCCCNC(=O)c1sc2nc(C)c(C(=O)Nc3ccc(C)cc3C)c(-c3ccc(Cl)cc3)c2c1N	.	.	-5.1%	.	.
CN(C)CCNC(=O)c1ccc2c(c1)NC(=O)c1ccccc1S2	?	11.7µM*	3.6%	8.3%	0.3%
O=C1C2C3c4ccccc4C(c4ccccc43)C2C(=O)N1c1cccnc1 (centres undefined)	-4.7%	4.4%	-0.6%	3.2%	14.3%
CCC1CCCCN1CCCNS(=O)(=O)c1ccc2c(c1)oc(=O)n2C (centres undefined)	2.94µM*	11.7µM*	-5.2%	4.2%	-9.2%
CC(CN1CCCCC1)OC(=O)c1cccc(F)c1 (centres undefined)	10.9%	31.5%	-16.6%	-9.5%	1.3%
O=C1NC(=Nc2ccc3ccccc3c2)S/C1=C/c1ccco1	-14.3%[5.75 µM]	0.0%	28.2µM*	.	-7.5%
CC(=O)c1cc(Cl)ccc1OCC(=O)Nc1cccc(S(=O)(=O)N2CCCC2)c1	3.7µM*	?	-19.5%	.	-0.8%
SMILES	Pf growth 96h	Pf growth 48h	Sm TGR inh	NS1 inh	AMA1-RON2 inh
CCn1c(C)nc2cc(C(=O)N/N=C/c3ccccc3)ccc21	158.9%	203.8%	13.1%	1.6%	-2.3%
CCC1CCCCN1C(=O)CCNS(=O)(=O)c1ccc2c(c1)oc(=O)n2C (centres undefined)	2.33µM*	?	-0.4%	-12.1%	5.9%
Cc1c(O)ccc(C(=O)CN2CCN(c3ccccc3)CC2)c1O	?	-19.2%	22.4µM*	-6.0%	0.0%
COc1ccc(CNc2cccc3[nH]c(C(F)(F)F)nc23)cc1OC	-10.6%	1.47µM*	20µM*	?	66.0%
Cc1cccc(N=C2NC(=O)/C(=C/C=C/c3ccco3)S2)c1	?	-26.0%	39.8µM*	12.3%	-5.0%
COC(=O)c1sc(N)c(C(=O)OC)c1COC(=O)CCNS(=O)(=O)c1ccc(C)cc1	10.4µM*	?	-11.7%	-5.1%	3.8%
CCn1cc(C(=O)NN)c(=O)c2cc(F)c(N3CCOCC3)cc21	11.7µM*	?	-9.8%	14.3%	0.3%
Cc1cc(C(=O)N(Cc2nnc(-c3ccc(Cl)cc3)o2)C(C)C)c2ccccc2n1	10.4µM*	11.7µM*	-14.1%	.	43.0%
Clc1cccc(OCCN2CCN(CCOc3cccc(Cl)c3)CC2)c1	?	2.9%	-12.3%	-52.6%	17.8µM*
Cc1ccc(NCC(=O)N/N=C/c2cc3ccccc3nc2Cl)cc1	39.6%	?	10.8%	15.9%	24.1%
CCn1c(C)nc2cc(C(=O)N/N=C/c3cccc(O)c3O)ccc21	?	10.4µM*	-34.0%	-6.4%	2.7%
O=C1NC[C@@H](Cc2cccc3ccccc23)N(CC2(c3ccccc3)CC2)C1=O	13.1µM*	11.7µM*	-4.1%	-9.0%	-4.5%
CC(C)Oc1ccc(C(=O)/C(=C\c2cccs2)c2nc3ccccc3o2)cc1	?	?	4.1%	21.2%	?
Cc1cccc(N=C2NC(=O)S/C2=C\c2ccco2)c1	?	-3.8%	-30.4%	11.0%	-5.7%
CC(C)n1cc(/C=C/c2cc[n+](C)cc2)c2ccccc21	?	0.522µM*	-20.7%	-8.2%	5.7%
O=S(=O)(NCc1cccs1)c1ccc(Cl)s1	7.38µM*	2.4%	-1.0%	-16.1%	0.7%
CCCCOc1ccc(C(=O)CCN2CCOCC2)cc1	-2.2%	34.5%	2µM*	.	-8.0%
COc1cccc(C2CC(c3c(-c4ccccc4)c4cc(Cl)ccc4[nH]c3=O)=NN2S(C)(=O)=O)c1OC (centres undefined)	.	7.38µM*	?	?	-4.0%
COc1ccc(C2(c3ccc(OC)cc3)NC(=O)N(CC(=O)NCC(C)c3ccccc3)C2=O)cc1 (centres undefined)	11.7µM*	11.7µM*	0.4%	.	-7.2%
Cn1c(=O)c2nc(SCC(=O)Nc3ccc(OC(F)(F)F)cc3)n(C)c2n(C)c1=O	.	.	7.9%	.	.
CCCC(=O)NC(=S)Nc1ccccc1N1CCOCC1	10.4µM*	-23.9%	-28.7%	12.1%	-0.6%[2.32 µM]
COc1ccc(C2(c3ccc(OC)cc3)NC(=O)N(CC(=O)Nc3ccc(OC(F)F)cc3)C2=O)cc1	?	11.7µM*	10.2%	?	-13.3%
CCOc1cc(C(=O)O)cc(Cl)c1OCC#N	7.38µM*	6.5%	-8.3%	-1.7%	?
CC(=O)c1ccc(NC(=O)c2ccc([N+](=O)[O-])o2)cc1	3.4%	-10.6%	28.2µM*	-117.1%	8.8%
Oc1ccccc1O	-9.0%	?	15.8µM*	-2.1%	-17.5%
Nc1nc(-c2ccc3ccccc3c2)cc(-c2cc(-c3ccc4ccccc4c3)nc(N)n2)n1	.	.	.	-0.1%	.
CN(C)c1cccc2c1c(NC(=O)Nc1ccc(F)cc1F)nn2C	?	9.6%	9.3%	4.2%	-8.7%
